Measured values: the supplement of paper PMC4709259
Structures can show the parent of a compound that is named as a salt. ± gives the standard deviation.

What was measured:
Jurkat [1] = experiment: mean cell size (FSC-A) relative to DMSO control (fraction of control); higher = larger cells; conditions: 48 h
Outline: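 Jurkat cells at 600 cells/µl were incubated for 1 h and then treated for 48h with the Enzo Screen-Well FDA Approved Drug Library v2.0 at 25µM, with DMSO at 0.9% (v/v) final. Compounds that reduced counts below 20% of controls were retested in 10-fold dilutions down to 25nM. Cell count and mean cell size, taken as forward scatter area, were measured by flow cytometry relative to solvent-only controls. Each plate carried 6-12 controls, and values are means of 3 biological replicates.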

Jurkat [2] = experiment: cell count relative to DMSO control (fraction of control); higher = more cells (less growth inhibition); conditions: 48 h

SMILES | mean cell size (Jurkat [1]) | cell count (Jurkat [2])
COCCc1ccc(OCC(O)CNC(C)C)cc1 (stereo not drawn) [Metoprolol Tartrate] (concentration: 25 µM) | 0.935 ± 0.026 | 1.02 ± 0.11
C[C@]12CC[C@@H]3c4ccc(OS(=O)(=O)O)cc4CC[C@H]3[C@@H]1CCC2=O [Estropipate] (concentration: 25 µM) | 1.06 ± 0.069 | 0.747 ± 0.21
CN[C@@H]1[C@H](O[C@H]2[C@H](O[C@H]3[C@H](O)[C@@H](O)[C@H](N=C(N)N)[C@@H](O)[C@@H]3N=C(N)N)O[C@@H](C)[C@]2(O)C=O)O[C@@H](CO)[C@H](O)[C@H]1O [Streptomycin Sulfate] (concentration: 25 µM) | 0.996 ± 0.028 | 0.791 ± 0.011
C[C@H](Cn1cnc2c(N)ncnc21)OCP(=O)(O)O [Tenofovir] (concentration: 2.5 µM) | 0.997 ± 0.14 | 0.894 ± 0.016
CC(=O)[C@]1(O)Cc2c(O)c3c(c(O)c2[C@@H](O[C@H]2C[C@H](N)[C@H](O)[C@H](C)O2)C1)C(=O)c1ccccc1C3=O [Idarubicin·HCl] (concentration: 25 nM) | 1.01 ± 0.047 | 0.622 ± 0.11
CCN(CC)CC#CCOC(=O)C(O)(c1ccccc1)C1CCCCC1 (stereo not drawn) [Oxybutynin Chloride] (concentration: 25 µM) | 0.904 ± 0.022 | 0.895 ± 0.049
C[N+]1(C)[C@@H]2C[C@@H](OC(=O)C(O)(c3cccs3)c3cccs3)C[C@H]1[C@@H]1O[C@@H]12 [Tiotropium Bromide Monohydrate] (concentration: 25 µM) | 0.988 ± 0.036 | 0.68 ± 0.051
COCCCOc1ccnc(C[S+]([O-])c2nc3ccccc3[nH]2)c1C (stereo not drawn) [Rabeprazole·Na] (concentration: 25 µM) | 0.923 ± 0.02 | 0.523 ± 0.06
COc1ccccc1Oc1c(NS(=O)(=O)c2ccc(C(C)(C)C)cc2)nc(-c2ncccn2)nc1OCCO [Bosentan] (concentration: 25 µM) | 0.975 ± 0.018 | 0.675 ± 0.068
C#C[C@]1(O)CC[C@H]2[C@@H]3CCc4cc(OC)ccc4[C@H]3CC[C@@]21C [Mestranol] (concentration: 25 µM) | 1.01 ± 0.022 | 0.91 ± 0.12
COc1ccc([C@@H]2Sc3ccccc3N(CCN(C)C)C(=O)[C@@H]2OC(C)=O)cc1 [Diltiazem·HCl] (concentration: 25 µM) | 0.959 ± 0.053 | 0.359 ± 0.13
Oc1ncnc2[nH]ncc12 [Allopurinol] (concentration: 25 µM) | 0.965 ± 0.013 | 0.701 ± 0.13
C=CC[C@@H]1/C=C(\C)C[C@H](C)C[C@H](OC)[C@H]2O[C@@](O)(C(=O)C(=O)N3CCCC[C@H]3C(=O)O[C@H](/C(C)=C/[C@@H]3CC[C@@H](O)[C@H](OC)C3)[C@H](C)[C@@H](O)CC1=O)[C@H](C)C[C@@H]2OC [Tacrolimus (Fk506)] (concentration: 25 µM) | 0.83 ± 0.065 | 0.408 ± 0.045
Cc1ccc(NC(=O)c2ccc(CN3CCN(C)CC3)cc2)cc1Nc1nccc(-c2cccnc2)n1 [Imatinib Mesylate] (concentration: 25 µM) | 0.968 ± 0.032 | 0.589 ± 0.07
C[C@@H](O[C@H]1OCCN(Cc2n[nH]c(=O)[nH]2)[C@H]1c1ccc(F)cc1)c1cc(C(F)(F)F)cc(C(F)(F)F)c1 [Aprepitant] (concentration: 2.5 µM) | 1.08 ± 0.022 | 0.651 ± 0.024
CC(C)c1ccc2oc3nc(N)c(C(=O)O)cc3c(=O)c2c1 [Amlexanox] (concentration: 25 µM) | 0.923 ± 0.018 | 0.469 ± 0.12
CC[C@]1(O)C[C@H]2CN(CCc3c([nH]c4ccccc34)[C@@](C(=O)OC)(c3cc4c(cc3OC)N(C=O)[C@H]3[C@@](O)(C(=O)OC)[C@H](OC(C)=O)[C@]5(CC)C=CCN6CC[C@]43[C@@H]65)C2)C1 [Vincristine Sulfate] (concentration: 25 nM) | 0.985 ± 0.011 | 0.083 ± 0.066
COC(=O)[C@@H]1CC2=CC(=O)CC[C@]2(C)[C@@]23O[C@@H]2C[C@@]2(C)[C@@H](CC[C@@]24CCC(=O)O4)[C@H]13 [Eplerenone] (concentration: 25 µM) | 1.19 ± 0.035 | 0.521 ± 0.06
CN(C)CCCN1c2ccccc2Sc2ccc(Cl)cc21 [Chlorpromazine·HCl] (concentration: 2.5 µM) | 1.06 ± 0.017 | 0.631 ± 0.15
COc1cc(C(=O)NCc2ccc(OCCN(C)C)cc2)cc(OC)c1OC [Trimethobenzamide·HCl] (concentration: 25 µM) | 0.9923 ± 0.0096 | 1.07 ± 0.057
N[C@@H](Cc1cc(I)c(Oc2cc(I)c(O)c(I)c2)c(I)c1)C(=O)O [Levothyroxine·Na] (concentration: 25 µM) | 1.02 ± 0.059 | 0.808 ± 0.087
COCCOC(=O)C1=C(C)NC(C)=C(C(=O)OC(C)C)C1c1cccc([N+](=O)[O-])c1 (stereo not drawn) [Nimodipine] (concentration: 25 µM) | 0.938 ± 0.027 | 0.628 ± 0.17
COc1ccc(O)cc1 [Mequinol] (concentration: 25 µM) | 1.15 ± 0.034 | 0.863 ± 0.063
Cc1ccccc1C(OCCN(C)C)c1ccccc1 (stereo not drawn) [Orphenadrine Citrate] (concentration: 25 µM) | 0.975 ± 0.056 | 0.742 ± 0.13
